Consider 15 molecules from PubChem BioAssay (NCI).

Common to all, as to test: NCI-60 one-dose screen, 48 h (100 = growth as untreated, 0 = no growth, -100 = all killed)
Holding throughout (details): 10 µM unless noted

Experiment [1] deals with T-47D breast.
In experiment [2] the test system is BT-549 breast.
In experiment [3] the test system is MDA-MB-435 melanoma.
For experiment [4], the system named is SW-620 colon.
Experiment [5] has as its system MCF7 breast.
For experiment [6], the system named is HCT-116 colon.
For experiment [7], the system named is HCC-2998 colon.
The test system of experiment [8] is KM12 colon.

The structures appear in SMILES notation. The panel holds about 83,000 compounds, 20% with a hit somewhere; the sample as a whole holds those more often.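 Percent growth is the endpoint: 0 to 100 indicates growth inhibition (40 means 60% inhibition), 0 means no net growth, and negative values indicate cell death.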 Unmarked numbers belong to inactive results. Active and inactive are the calls of the source. Rule for the calls: active = growth percent below 10; inactive = the rest.

Turning to `Oc1ccccc1/C=N/Nc1nc(N/N=C/c2ccccc2O)nc(N2CCOCC2)n1`, the growth in experiment [1] was 46.1%; in experiment [2], 76.3%; in experiment [3], 58.9%; in experiment [4], 38.5%; in experiment [5], 40%; in experiment [6], 19.2%. Further, the results for the growth in experiment [7] and in experiment [8] were 58.9% and 52.7%, respectively.
As for `CCc1ccc(NC(=O)N[C@@H](Cc2cccc(F)c2)C(=O)N[C@@H]2C(=O)N3CCC[C@H]3C(=O)N3CCCC[C@H]3C(=O)N[C@@H](C)C(=O)N3C[C@H](C)C[C@H]3C(=O)O[C@H]2C)c(F)c1`, the growth in experiment [1] is 29.6%; in experiment [2], 17.9%; in experiment [3] it was 19.2%; in experiment [4], 34.4%; in experiment [5] it was 15.2%; in experiment [6], 3.62% (active). Also, the growth was 5.04% (active) in experiment [7] and 33.6% in experiment [8].
Turning to `O=C1Nc2cc(OC(F)(F)F)ccc2Oc2ccc(-c3ccnc(N4CCNCC4)c3)cc21`, the growth was -61.9% (active) in experiment [1]; -4.26% (active) in experiment [2]; -95.7% (active) in experiment [3]; -91.8% (active) in experiment [4]; -55.7% (active) in experiment [5]; -91.4% (active) in experiment [6]. Besides, the growth in experiment [7] was -76.8% (active); in experiment [8] it was -10.6% (active).
On to `C/C(=C(/c1ccc(O)cc1)c1ccc(OCCN2CCCC2)cc1)c1ccc(Cl)cc1`, for which the growth in experiment [1] was 24.9%; in experiment [2] it was 89.6%; in experiment [3], 20%; in experiment [4], -57.1% (active); in experiment [5], 5.58% (active); in experiment [6], 36.6%. The growth in experiment [7] was 17.2%; in experiment [8] it was 46.5%.
As for `NC(=O)N1N=C(c2cc3ccccc3oc2=O)CC1c1cn(-c2ccccc2)nc1-c1ccc(Cl)cc1` (stereo not given), the growth was 25.1% in experiment [1]; 68.7% in experiment [2]; 47.4% in experiment [3]; 35.5% in experiment [4]; 25.4% in experiment [5]; 26.7% in experiment [6]. The growth is 57% in experiment [7] and 34.5% in experiment [8].
For `C=CCn1c(SCC(=O)Nc2cccc(C(=O)/C=C/c3ccc(Cl)cc3)c2)nc2ccccc2c1=O`, the growth in experiment [1] is 78.6%; in experiment [2], 94.6%; in experiment [3], 92.3%; in experiment [4], 77.4%; in experiment [5], 28.3%; in experiment [6] it was 15.4%. Besides, the growth in experiment [7] is 94.8%; in experiment [8], 88%.
Regarding `C/C(=C(/c1ccc(O)cc1)c1ccc(OCCN(C)C)cc1)c1ccc(Cl)cc1`, the growth in experiment [1] was 30.9%; in experiment [2] it was 73.7%; in experiment [3], 28.1%; in experiment [4] it was -32.9% (active); in experiment [5], 15.7%; in experiment [6] it was 25.6%. Further, the growth was 7.02% (active) in experiment [7] and 44.8% in experiment [8].
Take `CC1(C)CC[C@]2(C(=O)N3CCCNCC3)CC[C@]3(C)C(=CC[C@@H]4[C@@]5(C)CCC(=O)C(C)(C)[C@@H]5CC[C@]43C)[C@H]2C1`: the growth in experiment [1] is 100%; in experiment [2], 112%; in experiment [3], 112%; in experiment [4], 101%; in experiment [5] it was 93.6%; in experiment [6], 103%. Besides, the growth in experiment [7] is 102%; in experiment [8], 105%.
Regarding `C=C(C)[C@@H]1CC[C@]2(C(=O)ON)CC[C@]3(C)[C@H](CC[C@@H]4[C@@]5(C)C/C(=C/c6ccc(Br)cc6)C(=O)C(C)(C)[C@@H]5CC[C@]43C)[C@@H]12`, the growth in experiment [1] was 49.4%; in experiment [2] it was 96.9%; in experiment [3], 81.1%; in experiment [4], 81.7%; in experiment [5] it was 44.9%; in experiment [6] it was 48.6%. Further, the growth was 82.9% in experiment [7] and 69.9% in experiment [8].
Turning to `O=C1c2c(c3c4ccc(Br)cc4oc3c3[nH]c4ccccc4c23)C(=O)N1CCO`, the growth in experiment [1] is 10.5%; in experiment [2] it was 55.3%; in experiment [3], 59%; in experiment [4], 47%; in experiment [5], 18.6%; in experiment [6] it was 39.6%. Moreover, the growth in experiment [7] was 77.8%; in experiment [8] it was 65.6%.
For the molecule `CCCCCc1ccc(S(=O)(=O)N(C(C)=O)c2cccc(-c3csc(N(CCN4CCN(C)CC4)C(C)=O)n3)c2)cc1`, the growth in experiment [1] is 50.4%; in experiment [2] it was 91.3%; in experiment [3] it was -73% (active); in experiment [4] it was -26.5% (active); in experiment [5], -66.2% (active); in experiment [6], -66.2% (active). Also, the growth in experiment [7] is -81.2% (active); in experiment [8], 27.4%.
On to `O=C1Nc2cc(OC(F)(F)F)ccc2Oc2ccc(-c3ccnc(N4CC[C@H](O)C4)c3)cc21`, for which the growth in experiment [1] was 62.3%; in experiment [2], -18.7% (active); in experiment [3] it was -57.3% (active); in experiment [4], -19.3% (active); in experiment [5] it was 0.967% (active); in experiment [6], -40.5% (active). Further, the values for the growth in experiment [7] and in experiment [8] were 0.963% (active) and -12.9% (active), respectively.
As to `O=C(COc1cccc2cccnc12)Nc1ccc(C(=O)/C=C/c2ccc(Cl)cc2)cc1`, the growth was 74.8% in experiment [1]; 87.9% in experiment [2]; 92.6% in experiment [3]; 93.6% in experiment [4]; 17.1% in experiment [5]; 5.25% (active) in experiment [6]. The growth in experiment [7] is 102%; in experiment [8] it was 86.5%.
Turning to `CN1CCN(c2ccc(C(=O)Nc3cccc(-c4cn(-c5ccc(S(N)(=O)=O)cc5)nn4)c3)cc2C(F)(F)F)CC1`, the growth in experiment [1] was 74.8%; in experiment [2] it was 73.5%; in experiment [3] it was 77.7%; in experiment [4], 50.4%; in experiment [5] it was 70.8%; in experiment [6], 71.4%. Moreover, the growth in experiment [7] is 88.3%; in experiment [8], 59.1%.
`Nc1ccc(-c2nnc(SCc3ccc(O)c4ncccc34)o2)cc1`: the growth in experiment [1] was -19.7% (active); in experiment [2] it was -11.7% (active); in experiment [3], 7.57% (active); in experiment [4], 5.51% (active); in experiment [5], 2.52% (active); in experiment [6] it was 0.176% (active). Further, the figures for the growth in experiment [7] and in experiment [8] were 14.3% and 0.48% (active), respectively.
